The source of these data is PubChem BioAssay.

A number with no mark means an inactive call. Calls of active or inactive are those of the source.
Also: test concentration not given here.

The nature of the first assay: growth effects on S. cerevisiae YJM789 – YJM789 clinical isolate, OD600, 24 h, basal, primary screen (AID 1089).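 Also: growth of clinical yeast isolate S. cerevisiae YJM 789 seeded 1000 cells per well.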 Particulars: higher = more signal, called active from +8 up or from −8 down.
With `CO[C@H]1O[C@H](CO)[C@@H](OC(=O)c2ccc(Br)cc2)[C@@H]2OC(=O)[C@H](Cc3ccccc3)C/C=C/C[C@@H](Cc3ccccc3)C(=O)O[C@@H]12`, the z-score is -1.92.
Still for that read-out and setting: in the case of `CC(C)C(CO)N1C(=O)[C@@H]2[C@H]3C(=O)OCC=C[C@H]3OC23C=CCN(C(C)(C)C)C(=O)[C@@H]13` (stereo not given in full) it was 0.027; in that of `[N-]=[N+]=Nc1ccccc1C[C@]1(C(=O)O)N=C(c2ccc(OCCCO)cc2)O[C@H]1c1ccccc1N=[N+]=[N-]`, -0.228.
On the same count and under the same terms, in the case of `C=C(/C(=C/C[C@@H](OC(=O)c1ccncc1)c1cccc(OCCO)c1)c1cnc2ccccc2c1)C(C)C` it was -2.06; in that of `CCCNC(=O)[C@@]1(Sc2ccc(C)cc2)CC(=O)N(C(C)C)[C@@H]1c1ccc(CO)cc1I`, -1.08; in that of `C=CCNC(=O)[C@@H]1[C@H]2C(=O)O[C@H](c3ccccc3)[C@H](c3ccccc3)N2[C@H](c2ccc(OCCO)cc2)[C@@]12C(=O)N(C(=O)OCCOC)c1ccc(C#CCCO)cc12`, -0.0915.
Same read-out and setting: the result for `CCCCCCCCCCC(O)C1C=CC2C(=O)N(c3ccccc3)C(=O)C2N1Nc1ccccc1F` (stereo not given) reads 0.536.
As for `COC(=O)C1N=C(c2ccc(OCCCO)cc2)N(c2ccccc2)O1` (stereo not given), the z-score is -0.686.
Turning to `COC(=O)[C@@]1(Cc2ccc(F)cc2)[C@H]2c3cc(C(=O)N4CCCC4)n(C)c3C[C@H]2CN1C(=O)c1ccccc1`, the z-score is -0.42.
Same read-out and setting: in the case of `O=C1C2C=CC(C(O)C=Cc3ccc([N+](=O)[O-])cc3)N(Nc3ccccc3)C2C(=O)N1c1ccccc1` (stereo not given) it was 0.431.

Another assay is described as follows: S. pombe growth modifiers, basal conditions – strain 972, OD600, 24 h, no modulator, primary screen (AID 1090).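 Also: basal condition with compound alone and no growth modifier present.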 Particulars: S. pombe 972 growth, higher = more signal, called active from +8 up or from −8 down.
Turning to `CCOC(=O)C=Cc1cc(F)ccc1O`, the z-score is -15.2 (active).
Same read-out and setting: the result for `[N-]=[N+]=Nc1ccccc1[C@@H]1OC(c2ccc(OCCCO)cc2)=N[C@]1(Cc1ccccc1)C(=O)NCc1ccccc1` reads -0.27; that for `Cc1ccccc1C(O)C1C=CC2C(=O)NC(=O)C2N1Nc1ccc(Cl)cc1Cl` (stereo not given), -2.81.
The same measure, in the same setting: the result for `COc1ccc([Si](C)(C)[C@H]2[C@H](CCO)O[C@@]3(C(=O)N(Cc4ccccc4)c4ccc(N5CCOC5=O)cc43)[C@@H]2C)cc1` reads -0.0089.
Still for that read-out and setting: the result for `COCC1C2CC[C@H]3C(OCc4ccc(OC)cc4)OC[C@]4(C)[C@H]3C2=C(CN4C(=O)OC(C)(C)C)[C@H](C)C1COC` (stereo not given in full) reads -1.18.
For the molecule `COCCOC(=O)N1C(=O)[C@@]2(c3cc(C#CC4(O)CCCCCC4)ccc31)[C@H](C(=O)N1CCN(c3ncccn3)CC1)[C@H]1C(=O)O[C@H](c3ccccc3)[C@H](c3ccccc3)N1[C@@H]2c1ccccc1OCCO`, the z-score was 2.26.
As to `COc1ccc(C(=O)Nc2cccc(CN3C(=O)[C@@]4(O[C@@H](CC(=O)N(CCO)Cc5ccccc5)[C@H]([Si](C)(C)c5ccc(OC)cc5)[C@H]4C)c4ccccc43)c2)cc1`, the z-score is -0.9.
On the same count and under the same terms, the result for `COCCOC(=O)N1C(=O)[C@@]2(c3cc(C#CCNC(N)=O)ccc31)[C@H](c1ccc(O)cc1)N1[C@H](c3ccccc3)[C@H](c3ccccc3)OC(=O)[C@H]1[C@@H]2C(N)=O` reads 0.0929; that for `O=C1C2C=CC(C(O)c3cccc(O)c3)N(Nc3ccccc3)C2C(=O)N1c1ccccc1` (stereo not given), -0.581; that for `COc1ccc([Si](C)(C)[C@@H]2[C@@H](CC(=O)N3Cc4ccccc4C[C@H]3CO)O[C@]3(C(=O)N(c4ccccc4)c4ccccc43)[C@H]2C)cc1`, 1.4.
Turning to `COc1ccc(C(O)C2C=CC3C(=O)N(c4ccccc4)C(=O)C3N2Nc2ccccc2F)cc1` (stereo not given), the z-score was 0.575.
Still for that read-out and setting: the result for `COCCOC(=O)N1C(=O)[C@@]2(c3cc(C#CCC(C(=O)OC)C(=O)OC)ccc31)[C@H](c1ccc(O)cc1)N1[C@H](c3ccccc3)[C@H](c3ccccc3)OC(=O)[C@H]1[C@@H]2C(=O)NC[C@H](O)c1ccccc1` reads -0.371.
Same read-out and setting: in the case of `COCC(=C=CC[C@H](O)c1cccc(OCCO)c1)C[C@H](O)COCc1ccccc1` it was -1.43.
On the same count and under the same terms, the result for `C=C(C)[C@@H]1CC=C(C(O)C2C=CC3C(=O)N(c4ccccc4)C(=O)C3N2Nc2ccc(C#N)cc2)CC1` (stereo not given in full) reads 0.369; that for `COc1ccc(NC(=O)O[C@H]2[C@@H]3OC(=O)[C@H](Cc4cccc(Br)c4)C/C=C/C[C@@H](Cc4cccc(Br)c4)C(=O)O[C@H]3[C@@H](OC)O[C@@H]2CO)cc1`, 0.505.
`C=C(/C(=C/C[C@H](OC(=O)c1ccncc1)c1cccc(OCCO)c1)c1cnc2ccccc2c1)C(C)C`: the z-score was -20.3 (active).
On the same count and under the same terms, in the case of `CS(=O)(=O)CCOC(=O)C1=CC(CCCO)=CC(C2CC2)N(Cc2cccc(OC(F)(F)F)c2)C=C1C(=O)OCCS(C)(=O)=O` (stereo not given) it was -2.34; in that of `NC(=O)[C@H]1[C@@H]2C(=O)O[C@@H](c3ccccc3)[C@@H](c3ccccc3)N2[C@@H](c2ccc(O)cc2)[C@]12C(=O)Nc1ccc(C#CC3=CCCCC3)cc12`, 0.481; in that of `[N-]=[N+]=NCc1ccccc1[C@@H]1OC(c2ccc(OCCCO)cc2)=N[C@]1(Cc1ccccc1)C(=O)NCCN1CCOCC1`, 0.75.
Same read-out and setting: the result for `COc1cc(C(O)C2C=CC3C(=O)N(Cc4ccccc4)C(=O)C3N2n2cnnc2)cc(OC)c1OC` (stereo not given) reads -0.519.
On the same count and under the same terms, in the case of `C=CCN1C(=O)[C@@]2(O[C@@H](CCO)[C@H]([Si](C)(C)c3ccc(OC)cc3)[C@H]2C)c2cc(N3CCOC3=O)ccc21` it was 0.885.
On to `CC(C)[C@H]1NC(=O)[C@@]23C(=O)N[C@@H](Cc4ccccc4)C2[C@H](C)[C@@]2(C)O[C@H]2C3/C=C/C/C=C\CNC(=O)[C@H](Cc2ccccc2)NC1=O` (stereo not given in full), for which the z-score was -0.228.
Same read-out and setting: in the case of `O=C1C2C=CC(C(O)c3ccco3)N(Nc3ccccc3)C2C(=O)N1c1ccccc1` (stereo not given) it was 0.0851; in that of `CC(C)C[C@@H]1NC(=O)[C@@]23C(=O)N[C@@H](Cc4ccccc4)C2[C@H](C)[C@@]2(C)O[C@H]2C3/C=C/C/C=C\CNC(=O)[C@@H](C)NC1=O` (stereo not given in full), -1.17; in that of `CCN(CC)c1ccc(N2CC=CC34O[C@@H]5/C=C\CCC(C)OC(=O)C5[C@H]3C(=O)N(C(C)CO)[C@@H]4C2=O)cc1` (stereo not given in full), -1.41.
On the same count and under the same terms, the result for `CO[C@H]1O[C@H](CO)[C@@H](OC(=O)c2ccc(Br)cc2)[C@@H]2OC(=O)[C@H](Cc3ccccc3)C/C=C/C[C@@H](Cc3ccccc3)C(=O)O[C@@H]12` reads -1.19; that for `CC(C)C(CO)N1C(=O)[C@@H]2[C@H]3C(=O)OCC=C[C@H]3OC23C=CCN(C(C)(C)C)C(=O)[C@@H]13` (stereo not given in full), 0.0191.
The same measure, in the same setting: the result for `[N-]=[N+]=Nc1ccccc1C[C@]1(C(=O)O)N=C(c2ccc(OCCCO)cc2)O[C@H]1c1ccccc1N=[N+]=[N-]` reads -0.896.
As for `C=C(/C(=C/C[C@@H](OC(=O)c1ccncc1)c1cccc(OCCO)c1)c1cnc2ccccc2c1)C(C)C`, the z-score is -1.77.
On the same count and under the same terms, the result for `CCCNC(=O)[C@@]1(Sc2ccc(C)cc2)CC(=O)N(C(C)C)[C@@H]1c1ccc(CO)cc1I` reads -0.877.
On the same count and under the same terms, in the case of `C=CCNC(=O)[C@@H]1[C@H]2C(=O)O[C@H](c3ccccc3)[C@H](c3ccccc3)N2[C@H](c2ccc(OCCO)cc2)[C@@]12C(=O)N(C(=O)OCCOC)c1ccc(C#CCCO)cc12` it was 0.269; in that of `CCCCCCCCCCC(O)C1C=CC2C(=O)N(c3ccccc3)C(=O)C2N1Nc1ccccc1F` (stereo not given), 0.849; in that of `COC(=O)C1N=C(c2ccc(OCCCO)cc2)N(c2ccccc2)O1` (stereo not given), -1.16.
The same measure, in the same setting: in the case of `COC(=O)[C@@]1(Cc2ccc(F)cc2)[C@H]2c3cc(C(=O)N4CCCC4)n(C)c3C[C@H]2CN1C(=O)c1ccccc1` it was 0.252; in that of `O=C1C2C=CC(C(O)C=Cc3ccc([N+](=O)[O-])cc3)N(Nc3ccccc3)C2C(=O)N1c1ccccc1` (stereo not given), 0.102.
